How the values were obtained:
Assay type in all cases: functional
[1] = test system: Plasmodium falciparum; experiment: GSK_TCMDC: Inhibition of Plasmodium falciparum 3D7 in whole red blood cells, using parasite LDH activity as an index of growth. Test compounds present at 2uM
[2] = test system: Plasmodium falciparum; experiment: GSK_TCMDC: Inhibition of Plasmodium falciparum Dd2 in whole red blood cells, using parasite LDH activity as an index of growth. Test compounds present at 2uM
[3] = test system: HepG2; experiment: GSK_TCMDC: Percent inhibition of human HepG2 cell line. Test compounds present at 10uM.

Row | SMILES | Inhibition [1] [%] | Inhibition [2] [%] | Inhibition [3] [%]
1 | FC(F)(F)c1ccc2[nH]c(-c3ccc(-c4ccc(CNCc5cnn(-c6ccccc6)n5)cc4)s3)nc2c1.O=C(O)C(F)(F)F | 100 | 89 | 27
2 | Cc1nc(N)nc(N)c1-c1cccc(Cl)c1 | 88 | 0 | 60
3 | Cc1cc(N[C@@H](Cc2ccccc2)C(=O)Nc2ccccc2)nc(NCCc2cccs2)n1.O=C(O)C(F)(F)F | 100 | 72 | 0
4 | COc1ccc(O)c(C(=O)c2cc(C(=O)NCCc3ccccc3)c(=O)n(CCc3ccccc3)c2)c1 | 97 | 18 | 11
5 | Br.C=CCc1cccc(OC)c1OCCCON1C(=N)N=C(N)NC1(C)C | 94 | 95 | 58
6 | NC(=O)CCC(NC(=O)CNC(=O)Nc1cccc(C(F)(F)F)c1)C(=O)O (centres undefined) | 97 | 93 | 1
7 | Cn1cnc2c(Nc3ccncc3)nc(-c3ccc4c(c3)OCO4)nc21.O=C(O)C(F)(F)F | 96 | 2 | 19
8 | COc1ccc(CNC2CCN(C)CC2)cc1-c1ccc(S(=O)(=O)NCc2ccccc2)s1.O=C(O)C(F)(F)F | 100 | 100 | 62
9 | Cc1nc(C)c(CC(=O)Nc2cccc(-c3cccc(-c4nc5cc(C(F)(F)F)ccc5[nH]4)c3)c2)s1 | 95 | 30 | 49
10 | COc1cccc(C(=O)C2CC2CN(C)CC(O)c2cc(C)c(OC)cc2C)c1.O=C(O)C(F)(F)F (centres undefined) | 88 | 73 | 8
11 | Cc1cccc(OC2CCN(c3ncc(C(=O)NCCCN4CCCC4=O)cc3Cl)CC2)c1 | 96 | 95 | 7
12 | CC(C)C[C@H](NC(=O)c1cc(-c2ccc(C(C)(C)C)cc2)no1)C(=O)O.CC(C)C[C@H](NC(=O)c1conc1-c1ccc(C(C)(C)C)cc1)C(=O)O | 95 | 6 | 3
13 | COc1ccc(CNC2CCCC2)cc1-c1ccc(S(=O)(=O)NCCN2CCCC2)s1.O=C(O)C(F)(F)F | 96 | 17 | 17
14 | O=C(Nc1ccc2ccccc2n1)c1ccccc1-c1ccccc1 | 90 | 83 | 14
15 | O=C(Nc1cccc(-c2cccc(-c3nc4cc(F)ccc4[nH]3)c2)c1)Nc1ccc2c(c1)OCO2 | 100 | 49 | 30
16 | COc1ccc(NC(=O)/C=C/c2ccccc2Cl)cc1OCCN1CCC(NCc2cccnc2)CC1 | 100 | 88 | 12
17 | Cc1cccc2nc(-c3cccc(-c4ccc(C(=O)NCc5nccn5C)cc4)c3)[nH]c12 | 100 | 9 | 18
18 | NCC(NC(=O)c1ccc(-c2c[nH]c3ncccc23)s1)c1ccccc1.O=CO (centres undefined) | 95 | 87 | 52
19 | COc1ccc2nccc([C@@H](O)CN3CCC(NC(=O)Cc4cc5ccccc5s4)CC3)c2c1 | 92 | 42 | 16
20 | CN(C)c1ccc(-c2csc(C(=O)NCC3CCN(Cc4cccc(C(F)(F)F)c4)C3)c2)cc1.O=C(O)C(F)(F)F (centres undefined) | 97 | 58 | 15
21 | CCOc1ccc(Nc2cc(C)nc(Nc3ccc(OCC)cc3)n2)cc1 | 100 | 49 | 3
22 | CCCNCc1ccc(-c2ccc(CN(CCOC)C(=O)CCCOCc3ccccc3)cc2)nc1.O=C(O)C(F)(F)F | 93 | 13 | 0
23 | NC1CCN(Cc2ccc(-c3ccc(-c4nc5cc(F)ccc5[nH]4)cc3)cc2)C1.O=C(O)C(F)(F)F (centres undefined) | 98 | 99 | 41
24 | O=C(NCCNc1ccnc2cc(Cl)ccc12)c1ccccc1F | 99 | 98 | 30
25 | CCNC(=O)Nc1ccc(-c2cccc(-c3nc4cccc(C)c4[nH]3)c2)cc1 | 91 | 34 | 16
26 | COc1ccc(CNCc2cccc(-c3ccc(-c4nc5ccccc5[nH]4)s3)c2)cc1.O=C(O)C(F)(F)F | 90 | 52 | 14
27 | CCCN1CCC(NCc2cn(C)nc2-c2ccc(Oc3ccccc3)cc2)CC1 | 88 | 44 | 34
28 | COc1cccc(Nc2nc(Nc3cccc(C#N)c3)cc(C(F)(F)F)n2)c1 | 99 | 45 | 15
